These results are taken from PubChem BioAssay (NCI).

“And” between values parts separate entries of the source, which are not always exact repeats. Equal entries are not always repeated. About 83,000 compounds went through this panel and 20% of them were active in at least one assay; those are over-represented in the sample as a whole.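 Cell lines were cultured in 96-well plates, exposed to a single compound concentration, and assessed for percent growth 48 hours later.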 The source made the active and inactive calls. How the source made its calls: active means growth percent below 10; inactive means the rest.

The subject of this experiment is MDA-MB-468 breast. In words: NCI-60 one-dose screen, 48 h (100 = growth as untreated, 0 = no growth, -100 = all killed). The following applies: 10 µM unless noted.
Consider `CC(C)Oc1nc2c(c(=O)n(C)c(=O)n2C)n1C`, for which the growth was 109% (inactive). The figure for `CSCCC(C(=O)O)N1C(=O)/C(=C/c2ccc(O)c(O)c2)SC1=S` (stereo unspecified) is 100% (inactive); for `COc1cc2oc(-c3cccc(NC(=O)Nc4ccc5c(c4)OCO5)c3)cc(=O)c2c(OC)c1OC` it is 75.2% (inactive); for `CS(=O)(=O)c1nccc(-c2c(-c3cccc(OCc4ccc(Cl)c(C(F)(F)F)c4)c3)nc3sccn23)n1` it is -66.1% (active).

Turning to `CCOC(=O)c1ccc(C(=N)N)cc1`, the growth was 106% (inactive).

For the compound `NCCC(=O)c1ccc(Cl)cc1`, the growth is 113% (inactive). The figure for `CC(/C=C1\SC(=S)N(CC(=O)NC(Cc2c[nH]c3ccccc23)C(=O)O)C1=O)=C\c1ccccc1` (stereo unspecified) is 95.1% (inactive). Under `COc1ccc(/C=C/C(=O)O)cc1OC` stands 99.5% (inactive) and 102% (inactive); under `c1ccc(Cn2cc3c(c2-c2ccccc2)CCc2cnoc2-3)cc1`, 66.5% (inactive); under `C#Cc1cccc(Nc2nc(Cl)nc3cc(NC(=O)CCl)ccc23)c1`, -71% (active). Under `C=C(Cl)C(=NC(C)(C)C)Nc1ccccc1C` stands 39.2% (inactive); under `CCCCCSB(SCCCCC)c1ccccc1`, 102% (inactive). On to `Cc1ccc(-c2nc(/C=C3/C(=O)Nc4ccccc43)c3ccccn23)cc1`, for which the growth was 69.6% (inactive). With `Cc1ccc2c(-c3nnc(N)s3)cc(=O)oc2c1C`, the growth is 95.6% (inactive). Under `COc1cc(-c2nn(C(C)(C)C)cc2-c2ccnc(NCCCNS(=O)(=O)c3ccc(Cl)cc3)n2)ccc1Cl` stands 63.7% (inactive); under `CC(C)c1ccc(NC(=O)Nc2ccc(NC(=O)c3ccccc3N)cc2)cc1`, 81.4% (inactive).
